# From PubChem BioAssay
# This is a sample that favours compounds with a hit; in the whole collection about 4.6% have one here.
# TRHR enhancer: allosteric enhancers of human TRH receptor. P34981. TRHR cells, fluo-8 calcium fluorescence, EC20 TRH enhancement. enhancement, % at 2 µM. 360,000 compounds, 0.66% hits; in the data active = enhancement above about 30%; also: 0% is about no effect
#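 Enhancer read-out: after compound pinning and an initial kinetic agonist-mode read, an EC20 of TRH (10 nM final) was injected and fluo-8 calcium signal (Ex 480/Em 530) followed at 1 s/cycle for 100 cycles in TRHR-expressing cells.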
# TRHR ag: activates the human TRH receptor | P34981 | TRHR cells, calcium flux fluo-8, FDSS agonist mode | activation, % at 2 µM | 360,000 compounds, 0.18% hits | AID 493084; also: 0% is about no effect
#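 Agonist-mode FDSS calcium read (Ex 480/Em 530, 1 s cycles) in 1536-well TRHR cells with fluo-8 dye, after 10-cycle baseline and 23 nL compound addition; TRH at EC20 (10 nM final) added afterwards for the enhancer phase.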
# D1 PAM: enhances dopamine response at the human D1 receptor | HEK293 TREx D1 cells, calcium flux, dopamine EC20 potentiation | potentiation, % at 10 µM | 360,000 compounds, 0.036% hits | AID 504651; in the data active = potentiation above about 30%; also: 0% is about no effect
# Target sequence (P21728 whole entry, looked up): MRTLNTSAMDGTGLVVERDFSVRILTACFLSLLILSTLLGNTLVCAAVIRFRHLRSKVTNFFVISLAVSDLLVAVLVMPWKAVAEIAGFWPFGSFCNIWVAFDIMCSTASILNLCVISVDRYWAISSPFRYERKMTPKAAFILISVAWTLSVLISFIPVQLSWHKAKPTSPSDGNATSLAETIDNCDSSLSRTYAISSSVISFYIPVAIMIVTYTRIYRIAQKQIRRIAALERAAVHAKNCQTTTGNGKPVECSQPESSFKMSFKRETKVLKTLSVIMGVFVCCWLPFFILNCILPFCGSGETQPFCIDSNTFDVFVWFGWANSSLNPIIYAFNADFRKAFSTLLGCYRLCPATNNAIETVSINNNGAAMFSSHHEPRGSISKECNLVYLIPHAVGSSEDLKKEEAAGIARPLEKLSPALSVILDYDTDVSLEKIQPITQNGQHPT
# D1 ag: agonists of human D1 dopamine receptor | P21728 | HEK293 T-REx D1 cells, calcium flux, agonist mode | activation, % at 2 µM | 360,000 compounds, 1% hits | AID 504660; also: 0% is about no effect
#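 Tetracycline-induced HEK293 TREx D1 cells, force-coupled to calcium signalling, were dye-loaded with a no-wash calcium kit. Compound was pin-added after a 10 s baseline. Fluorescence was read kinetically at 1 cycle/s for 180 s, with calcium rises flagged as agonism.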
# D1 antag: blocks dopamine activation of the human D1 receptor. P21728. HEK293 TREx D1 cells, calcium flux, dopamine EC80; stronger effect = lower value. activity change, negative = inhibition, % at 10 µM. 360,000 compounds, 3.2% hits. AID 504652; in the data active = activity change below about -30%; also: % is scaled to controls: 0 for no effect and ±100 for the full control effect
#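 Inducible Hek293 Trex D1 cells (tetracycline, overnight, 30 C). Calcium dye 30–90 min RT. Antagonist mode: EC80 dopamine added after 180 s compound read.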
# The depositor's hits bear a star; ! = repeats disagree. Rule as the data show it, unless noted: active = activation above about 30%; inactive = the rest.
SMILES,TRHR enhancer,TRHR ag,D1 PAM,D1 ag,D1 antag
Cc1cccc(NC(=S)NC2CC3CCCC(C2)N3Cc2cccs2)c1 (configuration not stated),5,2,-20,13,-89*
CCOc1ccccc1NC(=O)N1c2ccccc2Sc2ccccc21,0,0,3,2,5
COc1ccc(-c2nc3ccccc3s2)cc1NC(=O)c1cccc(F)c1,-1,0,-1,1,-30*
O=C(NCCCN1CCN(c2ccccc2F)CC1)c1sc2ncccc2c1-n1cccc1,1,-1,-5,-1,-38*
Cc1cc(C)cc(Oc2ccc(S(=O)(=O)N3CCN(C)CC3)cn2)c1,-3,0,-3,0,-10
COc1ccc(C(=O)NCC2COc3ccccc3O2)cc1S(=O)(=O)N1CCOCC1 (configuration not stated),-3,-1,-4,0,-34*
CCOC(=O)C1CCCN(C(=O)Cn2ncc3c(C)n(Cc4ccccc4Cl)c(C)c3c2=O)C1 (configuration not stated),-3,-1,-3,13,-13
COc1ccc(-c2cn(-c3ccccc3)c3[n+]2CCS3)cc1,2,0,-7,2,-53*!
Cc1ccc(N(Cc2cccs2)C(=O)COc2cccc(C)c2)cc1,2,1,0,11,-14
CCCc1cc(=O)oc2c(CN(CC)CC)c(O)c(Cl)cc12,3,0,9,3,-44*
COc1ccc(NS(=O)(=O)c2cccc(C(=O)NCC(c3ccco3)N3CCCCC3)c2)cc1 (configuration not stated),-6,1,12,7,-1
O=C(CN1CCN(Cc2ccc(F)cc2)CC1)Nc1nc2ccccc2s1,-7,0,-3,12,-30*
CC(C)N(Cc1nc(-c2ccccc2)no1)C(=O)CN1C(=O)c2ccccc2C1=O,2,1,-2,1,-7
CCOC(=O)Cn1c(C(=O)OCC)cc2sccc21,13,-2,-6,2,-30*
COc1ccc(C(=O)NC2CC3CCCC(C2)N3Cc2ccccc2)c(OC)c1 (configuration not stated),-6,0,-5,2,-13
COc1cccc(C(=O)Nc2ccc(Oc3cccc(C(F)(F)F)c3)nc2)c1,2,-1,-4,42*,-42*
c1ccc2c(C[C@@H]3CNCCN3CC3CCCCC3)cccc2c1,11,-1,4,116*,3
COc1cccc(NC(=O)c2oc3ccccc3c2NC(=O)Cc2cccc(C)c2)c1,0,1,-2,24,-1
COc1ccc(NS(=O)(=O)c2ccc(N3CCOCC3)c(N)c2)cc1,4,2,7,23,-32*
O=C(OCCN=C1NS(=O)(=O)c2ccccc21)c1ccccc1,-4,-1,-1,1,-4
CCc1ccc2[nH]c(=O)c(CN(Cc3ccccc3)Cc3nnnn3Cc3ccco3)cc2c1,-1,1,3,5,7
COCCN(C(=O)CCSc1ccc(F)cc1)c1c(N)n(Cc2ccccc2)c(=O)[nH]c1=O,0,0,-2,1,-9
CSc1nnc(C)c(/C=C/Nc2ccc(F)cc2)n1,-2,10,-2,32*,0
Cc1cc2c(s1)c1cnn(Cc3ccc(C#N)cc3)c(=O)c1n2C,2,0,-4,4,-16
O=C(CSc1ccccc1)N1CCc2c([nH]c3ccccc23)C1c1ccc(Cl)cc1 (configuration not stated),-7,0,-3,0,-2
SMILES,TRHR enhancer,TRHR ag,D1 PAM,D1 ag,D1 antag
CCN(Cc1ccccc1)S(=O)(=O)c1ccc(OC)cc1,1,-1,4,6,-34*
Cc1ccc(C(=O)COC(=O)CN2C(=O)C3C4CCC(C4)C3C2=O)cc1[N+](=O)[O-] (configuration not stated),-3,0,-3,8,-24
COc1ccc(C2=C/C(=C\c3cccc(OC(C)=O)c3)C(=O)O2)cc1,-2,11,-7,81*,-31*
CCOc1ccc(NC2=C(OC)C(=O)c3ccccc3C2=O)cc1,-1,-1,-2,0,-33*
COc1cc(/C=C2\C(=N)N3N=CSC3=NC2=O)ccc1OS(=O)(=O)c1ccccc1[N+](=O)[O-],-4,0,-3,4,-30*
O=C(Nc1ccc(Cl)cc1)Nc1csc([N+](=O)[O-])c1,-9,0,-11,19,-45*
CCCOC1CCCN(C(=O)c2ccc3oc(C(C)C)nc3c2)C1 (configuration not stated),-4,0,-1,0,-8
CCN(c1ccccc1)c1ncnc2c1cnn2-c1ccc(OC)cc1,-19,0,0,4,-4
Cc1ccc(S(=O)(=O)Nc2ccc3c(c2)n(C)c(=O)n3C)c(C)c1,2,0,-6,8,-12
O=C(N/N=C/c1ccc(O)cc1)c1ccc(COc2cc(Cl)ccc2Cl)o1,-6,0,-4,43*,-8
COc1cccc(NCc2nnc3n2CCCCC3)c1,30,0,-3,3,2
Cc1ccc(-c2cc(C(=O)Nc3cc(C)ccc3C)[nH]n2)c(O)c1,7,1,-9,-1,-37*
CCOC(=O)C1CCCN(c2c(NCCCN(CC)c3cccc(C)c3)c(=O)c2=O)C1 (configuration not stated),76*,0,-11,1,-16
Cc1c(C(=O)N(Cc2ccco2)Cc2ccccc2Cl)oc2ccc(F)cc12,15,3,0,18,2
CCOc1ccc(/C=C/c2nc(C#N)c(N(C)C)o2)cc1,-9,-2,0,2,1
COc1ccc(Nc2nc(C#N)nc(NC3CCCC3)n2)cc1,-1,-3,-1,0,-36*
COc1ccccc1C(CNC(=O)C(CCSC)NS(=O)(=O)c1ccccc1F)N1CCCC1 (configuration not stated),-1,0,2,1,-5
CCOC(=O)c1ccc(NC(=S)N2CCSC2c2ccc(OC)cc2)cc1 (configuration not stated),7,-1,10,40*,19
CN1CCN(c2ccc(C(F)(F)F)cc2NC(=O)Nc2ccccc2)CC1,-3,0,-6,73*,-7
COCCNC(=O)/C(C#N)=C/c1cc(C)n(-c2ccc(C)cc2)c1C,-3,-2,-10,9,-64*
O=C(NCc1ccccc1Cl)C(=O)NCC(c1ccc2c(c1)OCO2)N1CCOCC1 (configuration not stated),4,0,-3,0,23
CCOC(=O)c1c(S(=O)(=O)N2CCN(c3ccccc3OC)CC2)c(C)n(C)c1C,-9,-1,0,0,-6
Cc1ccc2nc(-c3cc(-c4ccccc4)no3)cn2c1,-1,0,-17,1,-53*
